PP5 inh: PP5 (human) phosphatase inhibition; P53041; purified PP5c, OMFP substrate fluorescence; inhibition, % at 6.7 µM; 0.18% of 320,000 active; AID 1987;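 active = inhibition above the campaign's mean inhibition across all tested compounds plus 3 SD, cut at about 9.5% in these data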;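 note: 0% = DMSO only and 100% = 100 µM cantharidin control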
Target sequence (P53041 whole entry, looked up): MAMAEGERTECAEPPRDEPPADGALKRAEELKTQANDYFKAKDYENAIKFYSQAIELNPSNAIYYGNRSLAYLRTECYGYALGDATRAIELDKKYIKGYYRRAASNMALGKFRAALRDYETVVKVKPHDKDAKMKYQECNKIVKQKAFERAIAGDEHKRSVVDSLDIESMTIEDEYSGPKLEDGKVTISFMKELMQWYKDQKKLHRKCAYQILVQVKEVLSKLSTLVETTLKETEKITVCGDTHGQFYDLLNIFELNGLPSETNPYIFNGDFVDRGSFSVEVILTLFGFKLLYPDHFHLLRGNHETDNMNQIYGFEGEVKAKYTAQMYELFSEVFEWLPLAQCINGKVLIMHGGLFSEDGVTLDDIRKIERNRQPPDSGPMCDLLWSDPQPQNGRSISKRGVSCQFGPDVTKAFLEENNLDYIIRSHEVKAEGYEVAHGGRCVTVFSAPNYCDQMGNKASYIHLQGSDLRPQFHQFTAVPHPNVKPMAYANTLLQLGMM
Beta cell apopt: beta cell apoptosis inhibition | INS-1E cytokine-induced death, ATP luminescence, 48 h; percent of positive-control rescue, neutral wells zero | AID 435005 | 0.8% of 300,000 active | protection from apoptosis, % (no concentration beside the values);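 active = Every replicate reaches about 75%, or at least half do and their mean reaches it too, limit read from the data; inconclusive = At least half of replicates reach the limit but their mean does not; inactive = Under half of replicates reach the limit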;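 note: 0% = cytokine-treated negative control wells and 100% = positive control rescue; higher means more ATP so stronger rescue from cytokine killing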
Mdm2 MdmX PPI: inhibitors of human Mdm2/MdmX interaction | O15151+Q00987 | inhibition, % at 8 µM | 3% of 330,000 active | SaOS-2 split-luciferase Mdm2/MdmX complementation, luminescence;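 active = inhibition of at least 50% at 8 µM in the primary screen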
CSC inhib: blocks cancer stem cells; 1.1% of 300,000 active; cancer stem cell-like cells viability, luminescence; inhibition, % at 7.5 µM; in the data active = inhibition above about 75%; inconclusive = no clear call, values can overlap the other calls; tested in HMLE shEcad cells
Calb FLC: affects C. albicans growth with fluconazole; C. albicans CaCi-2 (fluconazole-resistant clinical isolate) + fluconazole, Alamar Blue growth, 48 h; growth inhibition, % (test concentration not listed); 0.57% of 300,000 active;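 active = growth inhibition above about 58% in most replicates, limit read from the data, passing the limit was not always enough; inconclusive = exactly half the replicates above a set limit; inactive = most replicates below a set limit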;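 note: all wells also contain fluconazole at 8 µg/ml as a sub-toxic cotreatment; 0% = median of DMSO wells and 100% = median of geldanamycin control wells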
PP1 counter: counter-screen for PP5 inhibitors: inhibitors of human PP1-alpha; P62136; purified PP1alpha, OMFP fluorescence; inhibition, % at 6.7 µM; 0.9% of 320,000 active; AID 2235;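 active = inhibition above the mean inhibition of all tested compounds plus 3 SD, computed separately for each screening campaign, cut at about 15% in these data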
Mdm2 MdmX conf: confirmation of human Mdm2/MdmX interaction inhibitors | shares compounds with Mdm2 MdmX PPI | Mdm2-MdmX binding, luminescent assay | inhibition, % at 8 µM | 55% of 10,000 active | AID 489028; in the data active = inhibition above about 40%
FLuc counter: inhibits full-length luciferase, flagging false Mdm2/MdmX hits; shares compounds with Mdm2 MdmX PPI; SaOS-2 full-length luciferase counterscreen, luminescence; inhibition, % at 8 µM; 77% of 6,200 active; AID 504607;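 active = mean inhibition at 8 µM reaching about 37%, which flags the compound as non-specific, limit read from the data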;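 note: p53-null SaOS-2 cells with luciferase driven by a doxycycline-inducible promoter; compound on cells about two nights before reading with doxycycline added after day one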
An asterisk follows results filed as active; ? = inconclusive; nt = not tested or not shown. Hits are enriched below; roughly 4.9% of the tested compounds scored in any of these assays.

SMILES	PP5 inh	Beta cell apopt	Mdm2 MdmX PPI	CSC inhib	Calb FLC	PP1 counter	Mdm2 MdmX conf	FLuc counter
O=C(Nc1ccc(N2CCN(C(=O)c3ccco3)CC2)c(Cl)c1)c1cc2ccccc2o1	2.4	47.0	99.5*	-7.0	19.1	6.0	74.8*	50.7*
CCOC(=O)c1c(CN(C)C)n(C)c2c(O)c(N=NC(N)=O)c3ccc(Br)cc3c12	8.6	-5.5	77.1*	-1.4	70.7	17.2*	46.6*	27.9
O=C(COC(=O)c1ccc(F)cc1F)Nc1ccc2[nH]c(=O)[nH]c2c1	1.8	-4.3	6.5	-11.7	-7.8	-1.7	nt	nt
O=C(O)c1ccccc1-c1ccccc1C(=O)NNc1ccc([N+](=O)[O-])cc1	-1.3	-1.3	7.7	10.4	-4.4	4.0	nt	nt
C=CCn1c(SCC(=O)NCC)nc2sc3c(c2c1=O)CCC3	3.0	nt	22.2	-11.2	8.9	0.2	nt	nt
CN(C)C(CNC(=O)c1c(F)cccc1Cl)c1ccco1 (stereo not drawn)	-1.3	-1.5	-3.5	-10.9	2.2	-0.8	nt	nt
Nc1cc2ccncc2c2ccccc12	1.0	4.3	84.4*	-11.6	nt	-0.2	84.2*	50.2*
COc1ccccc1NC(=O)C1CC(C(C)C)OC1=O (stereo not drawn)	0.3	-2.8	-3.8	-13.9	-6.4	-11.0	nt	nt
CC1(C)Cc2c(c(N3CCOCC3)nc3sc4c(NCC5CCCO5)nnnc4c23)CS1 (stereo not drawn)	2.0	-3.3	70.4*	2.9	0.1	-1.0	51.8*	69.2*
Cc1ccc(/C=N\NC(=O)CCc2n[nH]c(=O)[nH]c2=O)o1	2.6	0.0	6.5	-2.8	26.0	-2.1	nt	nt
COc1ccc(S(=O)(=O)N2CCc3ccccc32)cc1C(=O)Nc1ccc(NC(C)=O)cc1	nt	-4.1	20.4	-3.3	nt	nt	nt	nt
O=C(NNc1nc(-c2ccccc2)cs1)c1ccc(F)cc1	1.2	-5.5	53.8*	23.0	-6.6	2.7	26.4	nt
Cc1[nH]c(N=Nc2ccccc2)nc1N=Nc1ccccc1	2.9	99.9*	77.2*	105.0*	-3.2	14.3	83.5*	24.1
Cc1cc(S(=O)(=O)NC2CC(C)(C)NC(C)(C)C2)c(Cl)cc1Cl	0.5	7.1	7.6	34.6	-6.6	-2.4	nt	nt
COc1ccc(Nc2nc(-c3c[nH]c4ccccc34)cs2)cc1	2.0	nt	-76.7	26.7	-10.0	-1.3	nt	nt
COc1ccc(C(=O)CSc2nc3c(c(=O)n(C)c(=O)n3C)n2C)cc1	1.6	-1.9	4.3	1.8	-23.7	1.2	nt	nt
CCOc1nc(N=C(N)N)nc2c(C)cccc12	0.5	48.2	56.2*	-15.8	46.1	0.7	29.6	nt
CCOC(=O)c1c(NC(=S)Nc2ccccc2)sc2c1CC(C)(C)SC2	5.2	4.7	-22.4	-9.0	-8.2	-0.5	nt	nt
O=[N+]([O-])c1cc(-c2cnc3ccccc3n2)ccc1Oc1ccc(Br)cc1	5.9	-2.0	-3.8	58.2	16.9	-1.5	nt	nt
COc1ccc(/C=C/C(=O)c2ccc(C(=O)/C=C/c3ccc(OC)c(OC)c3)cc2)cc1OC	nt	nt	53.9*	nt	5.3	nt	3.0	nt
COc1ccc(NC(=O)CN2C(=O)COc3ccc(S(=O)(=O)N4CCOCC4)cc32)cc1Cl	1.1	-4.7	30.5	-14.9	-7.6	-0.6	nt	nt
Cc1nc2c3ccccc3n(CCN3CCCCC3)c2s1	0.8	7.4	8.5	-3.3	15.2	-4.3	nt	nt
Cc1cc(C[n+]2cc(Cl)ccc2N)c2ncccc2c1	2.4	1.6	32.5	4.9	15.2	-1.6	nt	nt
COc1ccc(CN2CCN(Cc3ccon3)CC2CCO)c(C)c1C (stereo not drawn)	-0.9	-9.2	2.0	-6.9	-4.2	-6.8	nt	nt
CC(C)(C)c1csc(NNC(=O)c2ccc(Br)cc2)n1	3.0	18.2	64.4*	61.3	-15.6	0.7	21.9	nt
SMILES	PP5 inh	Beta cell apopt	Mdm2 MdmX PPI	CSC inhib	Calb FLC	PP1 counter	Mdm2 MdmX conf	FLuc counter
COC(=O)c1ccc(N2CCN(C)CC2)c(NC(=O)COc2cccc(C)c2)c1	3.1	-15.9	-6.4	-2.5	4.8	1.1	nt	nt
O=[N+]([O-])CC(c1ccc(F)cc1)c1c[nH]c2ccccc12 (stereo not drawn)	nt	-5.4	62.8*	58.1	-1.3	nt	65.8*	41.7*
C[C@H]1CCC[C@]2(C)C[C@H]3OC(=O)C(CN4CCCCCC4)[C@H]3C=C12 (stereo partly drawn)	1.4	-63.5	72.9*	16.0	3.2	3.6	48.5*	14.1
O=C(NC1=NCCS1)C1COc2ccccc2O1 (stereo not drawn)	0.2	-20.4	80.4*	nt	-4.9	-2.4	80.7*	34.0
COc1cc(C#Cc2c(-c3cncn3C)n(C)c3ccc(-c4ccc5cc[nH]c5c4)cc23)cc(OC)c1	nt	8.1	46.0	11.4	nt	nt	nt	nt
COc1cc(/C=C/C(=O)c2ccc(F)cc2)cc(OC)c1OC	1.7	-19.8	0.3	8.9	-0.7	-2.9	nt	nt
Oc1ccccc1CNc1ccc(Br)cn1	0.3	-10.5	78.0*	7.2	1.7	-1.6	68.4*	28.8
O=C1[C@@H](Oc2ccccc2)[C@@H](c2cnc3ccccc3c2)N1c1ccccc1	nt	nt	52.8*	nt	nt	nt	54.1*	56.4*
COc1cc(C(=O)Nc2ccc3c(c2)nc(C)n3C)cc(OC)c1OC	0.8	8.5	66.6*	14.9	-4.9	-4.2	43.3*	60.8*
COc1ccccc1CNC(=O)C1CCN(S(=O)(=O)c2ccc3c(c2)NC(=O)CO3)CC1	2.2	-0.5	-19.1	14.6	0.6	-9.9	nt	nt
O=C(N/N=C/c1ccccn1)c1cc(-c2ccc(Br)cc2)nc2ccccc12	4.1	18.6	83.8*	65.8	-6.9	7.3	39.8	46.4*
CCCCNC(=S)NCC(c1ccccc1)c1c[nH]c2ccccc12 (stereo not drawn)	5.2	-2.1	25.4	6.9	-7.1	1.7	nt	nt
CN1CCC(NCCC(c2ccc(F)cc2)c2ccc(Cl)cc2)CC1 (stereo not drawn)	nt	22.2	100.3*	34.5	-1.8	nt	97.8*	58.8*
CCN(CC)S(=O)(=O)c1ccc(NC(=O)C2CCCN(C(=O)c3ccc(Cl)cc3)C2)cc1 (stereo not drawn)	5.1	-0.4	-9.1	22.7	-1.9	-0.7	nt	nt
COc1ccc2cc1Oc1ccc(cc1)C[C@H]1c3c(cc4c(c3Oc3cc5c(cc3OC)CCN(C)[C@@H]5C2)OCO4)CCN1C	-1.3	nt	100.4*	3.9	nt	2.0	86.8*	31.6
O=C(Cc1ccc(Br)cc1)NCc1ccccc1	-0.2	21.6	64.0*	59.8	-0.8	-0.5	51.8*	57.1*
CN1C(=O)C(Cl)(Cl)C(=O)c2ccccc21	nt	nt	nt	nt	0.9	nt	nt	nt
CCC(=O)NC(=S)Nc1ccc(NC(=O)c2cc3ccccc3o2)c(OC)c1	-1.1	0.0	54.2*	8.7	26.3	1.6	-3.3	nt
COC(=O)c1ccc(NC(=O)C(=O)c2cn(CC(=O)N3CCOCC3)c3ccccc23)cc1	1.4	2.8	54.6*	-5.9	6.7	-3.6	-0.5	nt
COCCCN1CC(=O)N2Cc3[nH]c4ccccc4c3C[C@H]2C1=O	-0.9	-3.9	11.5	-11.1	-0.2	-2.8	nt	nt

Screens (PubChem)
